Screen size: about 9,900 compounds; about 90 (0.9%) were called active. Roughly 2% stayed inconclusive and do not appear here.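 How the source made its calls: active means mean normalized replicate activity at least 50 and at least half of replicates each reaching 50; inconclusive means only one of the two criteria met; inactive means neither criterion met.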 Many of the other results were omitted from the sample, so actives are more common in it than they were.
assay: reduction of CTGF mRNA in DLD1 cells – DLD1 colon cancer cells, RT-qPCR, single point, primary screen (AID 743449); details: 24 h, at 12.5 µM, active compounds read high;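 further: 0% = neutral control wells and 100% = dasatinib control wells; higher means stronger suppression of CTGF expression like dasatinib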

SMILES | inhibition
O=C(CC1CC1)N1CC(=O)N2[C@@H](CO)[C@H](c3ccc(C#Cc4cccc(F)c4)cc3)[C@@H]2C1 | 33% (inactive)
COc1ccc(C#Cc2ccc3c(c2)[C@H]2[C@H](CCN2S(=O)(=O)c2ccccc2C)[C@@H](CO)N3C)cc1 | -15.4% (inactive)
COc1ccc(S(=O)(=O)N(C)C[C@@H]2Oc3c(NC(=O)c4nc5ccccc5s4)cccc3C(=O)N([C@H](C)CO)C[C@H]2C)cc1 | 9.74% (inactive)
O=C(CC1CC1)N1CC(=O)N2[C@H](C1)[C@@H](c1ccc(/C=C/c3ccccc3)cc1)[C@@H]2CO | 16.9% (inactive)
N#C[C@H]1[C@@H](c2ccccc2)[C@H](CO)N1C(=O)c1cc(Cl)cc(Cl)c1 | 26.8% (inactive)
COc1ccccc1C(=O)Nc1ccc2c(c1)C(=O)N(C)C[C@@H](OC)[C@@H](C)CN(C(C)=O)[C@@H](C)CO2 | -6.31% (inactive)
C[C@@H]1CC=CC[C@@H](c2cccc(Cl)c2)NC(=O)[C@H](Cc2ccccc2)N(C)C(=O)c2ccccc2O1 (mixture of isomers) | 50.4% (active)
Cc1cccc(-c2ccc([C@@H]3[C@@H](CO)N4CCCCN(S(=O)(=O)c5ccccc5F)C[C@@H]34)cc2)c1 | 63.6% (active)
COc1ccc2c3c([nH]c2c1)[C@H](CO)N(C(=O)c1ccccn1)CC31CCN(S(C)(=O)=O)CC1 | -21.9% (inactive)
O=C(c1cccc(F)c1)N1CCCCN2[C@H](C1)[C@@H](c1ccc(C#CC3(O)CCCC3)cc1)[C@@H]2CO | 30.5% (inactive)
CO[C@@H](CN(C)S(=O)(=O)c1cccc(Cl)c1)[C@H](C)CN(C(=O)Nc1ccccc1F)[C@H](C)CO | -17% (inactive)
C[C@H](CO)N1C[C@H](C)[C@@H](CN(C)S(=O)(=O)c2ccc([N+](=O)[O-])cc2)OCc2ccccc2-c2c(n(C)c3ccccc23)C1=O | 63.8% (active)
COc1ccccc1NC(=O)N1CCCCN2[C@@H](CO)[C@@H](c3ccc(-c4cccc(C#N)c4)cc3)[C@@H]2C1 | -18.2% (inactive)
COc1ccccc1-c1ccc2c(c1)[C@@H]1[C@@H](CCN1S(=O)(=O)c1ccc(C)cc1)[C@H](CO)N2 | 37.4% (inactive)
C[C@@H]1CN([C@H](C)CO)S(=O)(=O)c2ccc(C#Cc3cccc(F)c3)cc2O[C@@H]1CN(C)S(=O)(=O)c1cn(C)cn1 | 72.6% (active)
C/C=C/c1cccc(-c2nc(C(=O)Nc3nccs3)cc3c2[C@@H](CCO)N(C(=O)NC(C)C)C3)c1 | 59.6% (active)
CCS(=O)(=O)Nc1ccc2c(c1)C(=O)N(C)[C@H]1CC[C@@H](CC(=O)N3CCN(C)CC3)O[C@H]1CO2 | 15.7% (inactive)
C[C@H](CO)N1C[C@H](C)[C@@H](CN(C)S(=O)(=O)c2cccs2)Oc2ccc(NC(=O)Nc3cccc4ccccc34)cc2C1=O | 3.66% (inactive)
CC(C)[C@@H]1CC=CC[C@@H](C)Oc2ccccc2C(=O)N(C)[C@H](Cc2ccccc2)C(=O)N1 (mixture of isomers) | 38.9% (inactive)
COc1ccc(CN(C)C[C@H]2Oc3ccc(NC(=O)Nc4ccc5c(c4)OCO5)cc3CC(=O)N([C@@H](C)CO)C[C@H]2C)cc1 | 57.9% (active)
CCCC#Cc1ccc([C@@H]2[C@H]3CN(S(=O)(=O)c4ccccc4C)CC(=O)N3[C@H]2CO)cc1 | 26.1% (inactive)
CN1CCN(C(=O)C[C@H]2CC[C@H]3[C@@H](COc4ccc(NC(=O)C5CCOCC5)cc4C(=O)N3C)O2)CC1 | -56% (inactive)
O=C(Nc1ccc(F)cc1)N1CC(=O)N2[C@H](CO)[C@@H](c3ccc(C#Cc4cccnc4)cc3)[C@@H]2C1 | -8.94% (inactive)

SMILES | inhibition
COc1ccccc1S(=O)(=O)N1CC[C@@H]2[C@@H](CO)N(C)c3ccc(-c4cccc(C#N)c4)cc3[C@@H]21 | 32% (inactive)
CC(=O)N1[C@H](CO)[C@H](c2ccccc2)[C@@H]1CN(C(=O)c1ccccc1F)C(C)C | 13% (inactive)
C[C@@H]1CN([C@H](C)CO)C(=O)c2cc(C#Cc3ccccc3)cnc2O[C@@H]1CN(C)C(=O)c1ccccc1 | 14.1% (inactive)
C[C@@H]1CCCCO[C@H](CN(C)C(=O)Nc2ccccc2)[C@H](C)CN([C@@H](C)CO)C(=O)c2cc(NC(=O)Nc3ccccc3)ccc2O1 | 0.777% (inactive)
CN1c2ccc(Br)cc2[C@@H]2[C@@H](CCN2S(=O)(=O)c2ccccc2F)[C@@H]1CO | 9.29% (inactive)
C[C@@H](NC(=O)C[C@@H]1CC[C@H]2[C@@H](COc3ccc(NC(=O)C4CCOCC4)cc3C(=O)N2C)O1)c1ccccc1 | -5.56% (inactive)
COCC(=O)N1CC[C@@H]2[C@H](CO)Nc3ccc(C#Cc4ccc(F)cc4)cc3[C@@H]21 | 51.2% (active)
C[C@H]1CC=CC[C@H](c2ccc(F)cc2)NC(=O)[C@@H](Cc2ccccc2)N(C)C(=O)c2ccccc2O1 (mixture of isomers) | -32.9% (inactive)
C[C@@H]1CN([C@@H](C)CO)C(=O)c2cccc(NS(=O)(=O)c3ccc(F)cc3)c2O[C@@H]1CN(C)Cc1ccc(Cl)c(Cl)c1 | -11.4% (inactive)
CNC[C@H]1Oc2c(NC(=O)Nc3cccc4ccccc34)cccc2C(=O)N([C@H](C)CO)C[C@@H]1C | 50.9% (active)
COc1ccc(CN(C)C[C@@H]2Oc3ccc(NC(=O)Nc4ccc5c(c4)OCO5)cc3CC(=O)N([C@@H](C)CO)C[C@H]2C)cc1 | 13.9% (inactive)
COCCNC(=O)C[C@@H]1C[C@H]2c3cc(NC(=O)CN(C)C)ccc3O[C@H]2[C@H](CO)O1 | 0.098% (inactive)
C[C@@H]1CN([C@H](C)CO)C(=O)c2ccccc2-c2ccccc2CO[C@@H]1CN(C)C(=O)Nc1ccc(-c2ccccc2)cc1 | 39.6% (inactive)
CN(C)CC(=O)N1CC2(C1)[C@H](c1ccccc1)[C@H](CO)N2S(C)(=O)=O | -45.5% (inactive)
CCN1Cc2cc(C(=O)Nc3nccs3)nc(-c3cccc(C4=CCCC4)c3)c2[C@H]1CCO | -15.8% (inactive)
CS(=O)(=O)N1[C@@H](CO)[C@@H](c2ccccc2)C12CN(Cc1cc(F)ccc1F)C2 | 2.97% (inactive)
CN1C(=O)c2cc(NC(=O)Cc3cccs3)ccc2OC[C@@H]2O[C@@H](CC(=O)NCCc3ccncc3)CC[C@H]21 | 60.1% (active)
O=C(C[C@H]1CC[C@H]2[C@@H](COC[C@@H](O)CN2C(=O)c2ccc(F)cc2)O1)N1CCCCC1 | -4.99% (inactive)
CS(=O)(=O)N1CC(=O)N2[C@H](CO)[C@@H](c3ccc(C#Cc4ccc(F)cc4)cc3)[C@H]2C1 | 43.4% (inactive)
Cc1ccccc1-c1ccc([C@H]2[C@@H](CO)N3CCCCN(S(=O)(=O)Cc4ccccc4)C[C@H]23)cc1 | -18.5% (inactive)
CCCC(=O)N1CCC2(CC1)CN[C@@H](CO)c1[nH]c3cc(OC)ccc3c12 | -5.58% (inactive)
COc1cccc(-c2ccc([C@@H]3[C@@H](C#N)N(C(=O)Cc4ccncc4)[C@@H]3CO)cc2)c1 | 50.4% (active)

Source: PubChem BioAssay AID743449 (Broad Institute, 2014)
